Assay results as given in PubChem BioAssay AID1159580 (chemical genetic matrix, 2015).
“And” between values parts separate entries of the source, which are not always exact repeats. Equal values may be shown once. Among all 5,500 compounds or so, about 2,000 (36%) were called active. Inconclusive results (about 18%) are left out. No stated cut-off is given here; in the data, active means normalized growth mostly below about 0.91 (no sharp cut-off); inconclusive means no clear call, values can overlap the other calls; inactive means mostly above about 0.92. The list shows a part of the results.

Assay: chemical genetic growth profiling, strain panel (AID 1159580);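 further: tested at 20 µM; growth read once vehicle control cultures reached saturation at 30 °C; 1 = growth at the plate median or of vehicle wells; lower values mean less growth of the strain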
Settings: growth OD

Measured: normalized growth

O=c1n(CCCN2CCN(c3cccc(Cl)c3)CC2)nc2ccccn12
inactive: S. cerevisiae deletion strains, locus YJR066W, strain TOR1, active compounds read low 0.943 | S. cerevisiae deletion strains, locus YJR075W, strain HOC1, active compounds read low 0.94 and 0.981 | S. cerevisiae deletion strains, locus YKL009W, strain mrt4, active compounds read low 0.967 | S. cerevisiae deletion strains, locus YKL068W, active compounds read low 0.989 | S. cerevisiae deletion strains, locus YKL085W, strain MDH1 (second series), active compounds read low 0.992 | S. cerevisiae deletion strains, locus YKL085W, strain MDH1, active compounds read low 0.992 | S. cerevisiae deletion strains, locus YKL160W, strain elf1, active compounds read low 0.986 | S. cerevisiae deletion strains, locus YKL190W, strain CNB1, active compounds read low 0.986 | S. cerevisiae deletion strains, locus YKR001C, strain vps1, active compounds read low 0.972 | S. cerevisiae deletion strains, locus YKR026C, strain gcn3, active compounds read low 0.984 | S. cerevisiae deletion strains, locus YKR091W, strain srl3, active compounds read low 0.993 | S. cerevisiae deletion strains, locus YLL001W, strain dnm1, active compounds read low 0.986 | S. cerevisiae deletion strains, locus YLL026W, active compounds read low 0.986 | S. cerevisiae deletion strains, locus YLL041C, strain sdh2, active compounds read low 0.994 | S. cerevisiae deletion strains, locus YLR027C, strain aat2, active compounds read low 0.979 | S. cerevisiae deletion strains, locus YLR039C, strain RIC1, active compounds read low 0.975 | S. cerevisiae deletion strains, locus YLR058C, strain SHM2, active compounds read low 0.964 | S. cerevisiae deletion strains, locus YLR102C, strain apc9, active compounds read low 0.993 | S. cerevisiae deletion strains, locus YLR113W, strain HOG1, active compounds read low 1 | S. cerevisiae deletion strains, locus YLR221C, strain rsa3, active compounds read low 0.985 | S. cerevisiae deletion strains, locus YLR258W, strain gsy2, active compounds read low 0.99 | S. cerevisiae deletion strains, locus YLR262C, strain YPT6 (second series), active compounds read low 0.965 | S. cerevisiae deletion strains, locus YLR262C, strain YPT6, active compounds read low 0.948 | S. cerevisiae deletion strains, locus YLR268W, strain sec22, active compounds read low 0.98 | S. cerevisiae deletion strains, locus YLR320W, strain mms22, active compounds read low 0.966 | S. cerevisiae deletion strains, locus YLR330W, strain CHS5, active compounds read low 0.989 | S. cerevisiae deletion strains, locus YLR342W, strain FKS1 (second series), active compounds read low 1.04 | S. cerevisiae deletion strains, locus YLR342W, strain FKS1, active compounds read low 0.983 | S. cerevisiae deletion strains, locus YLR357W, strain rsc2, active compounds read low 0.932 | S. cerevisiae deletion strains, locus YLR370C, strain arc18, active compounds read low 0.982 | S. cerevisiae deletion strains, locus YLR371W, strain rom2, active compounds read low 0.994 | S. cerevisiae deletion strains, locus YLR384C, strain iki3, active compounds read low 0.983 | S. cerevisiae deletion strains, locus YLR418C, strain cdc73, active compounds read low 1 | S. cerevisiae deletion strains, locus YML016C, strain PPZ1, active compounds read low 0.98 | S. cerevisiae deletion strains, locus YML032C, strain rad52, active compounds read low 0.979 | S. cerevisiae deletion strains, locus YML120C, strain ndi1, active compounds read low 0.977 | S. cerevisiae deletion strains, locus YML124C, strain tub3, active compounds read low 0.989 | S. cerevisiae deletion strains, locus YMR058W, strain fet3, active compounds read low 0.976 | S. cerevisiae deletion strains, locus YMR078C, strain ctf18, active compounds read low 0.995 | S. cerevisiae deletion strains, locus YMR125W, strain sto1, active compounds read low 0.969 | S. cerevisiae deletion strains, locus YMR129W, active compounds read low 0.984 | S. cerevisiae deletion strains, locus YMR205C, strain PFK2, active compounds read low 0.964 | S. cerevisiae deletion strains, locus YMR223W, strain ubp8, active compounds read low 1.01 | S. cerevisiae deletion strains, locus YMR231W, strain pep5, active compounds read low 0.989 | S. cerevisiae deletion strains, locus YMR263W, strain SAP30, active compounds read low 0.983 | S. cerevisiae deletion strains, locus YMR307W, strain GAS1, active compounds read low 1.08 and 1.01 | S. cerevisiae deletion strains, locus YNL067W, strain RPL9B, active compounds read low 0.969 | S. cerevisiae deletion strains, locus YNL071W, strain lat1, active compounds read low 0.963 | S. cerevisiae deletion strains, locus YNL153C, strain GIM3, active compounds read low 0.945 | S. cerevisiae deletion strains, locus YNL175C, strain NOP13, active compounds read low 0.999 | S. cerevisiae deletion strains, locus YNL183C, strain NPR1, active compounds read low 0.943 | S. cerevisiae deletion strains, locus YNL197C, strain WHI3, active compounds read low 1 | S. cerevisiae deletion strains, locus YNL209W, strain ssb2, active compounds read low 0.989 | S. cerevisiae deletion strains, locus YNL224C, strain SQS1, active compounds read low 0.998 | S. cerevisiae deletion strains, locus YNL233W, strain BNI4, active compounds read low 0.956 | S. cerevisiae deletion strains, locus YNL248C, strain rpa49, active compounds read low 0.976 | S. cerevisiae deletion strains, locus YNL250W, strain rad50, active compounds read low 0.973 | S. cerevisiae deletion strains, locus YNL271C, strain bni1, active compounds read low 0.986 | S. cerevisiae deletion strains, locus YNL298W, strain CLA4, active compounds read low 0.999 | S. cerevisiae deletion strains, locus YNL307C, strain MCK1, active compounds read low 0.993 | S. cerevisiae deletion strains, locus YNL322C, strain KRE1 (second series), active compounds read low 0.964 | S. cerevisiae deletion strains, locus YNL322C, strain KRE1, active compounds read low 0.997 | S. cerevisiae deletion strains, locus YNR049C, strain mso1, active compounds read low 0.979 | S. cerevisiae deletion strains, locus YNR052C, strain pop2, active compounds read low 0.992 | S. cerevisiae deletion strains, locus YOL006C, strain TOP1, active compounds read low 0.781 | S. cerevisiae deletion strains, locus YOL012C, strain htz1 1.02 | S. cerevisiae deletion strains, locus YOL147C, strain pex11, active compounds read low 0.992 | S. cerevisiae deletion strains, locus YOR001W, strain rrp6, active compounds read low 0.991 | S. cerevisiae deletion strains, locus YOR061W, strain CKA2, active compounds read low 0.965 | S. cerevisiae deletion strains, locus YOR069W, strain VPS5, active compounds read low 0.987 | S. cerevisiae deletion strains, locus YOR070C, strain gyp1, active compounds read low 0.974 | S. cerevisiae deletion strains, locus YOR080W, strain dia2, active compounds read low 0.975 | S. cerevisiae deletion strains, locus YOR083W, strain WHI5 (second series), active compounds read low 1.02 | S. cerevisiae deletion strains, locus YOR083W, strain WHI5, active compounds read low 0.984 | S. cerevisiae deletion strains, locus YOR106W, strain vam3, active compounds read low 0.977 | S. cerevisiae deletion strains, locus YOR136W, strain idh2, active compounds read low 0.983 | S. cerevisiae deletion strains, locus YOR144C, strain elg1, active compounds read low 0.996 | S. cerevisiae deletion strains, locus YOR184W, strain ser1, active compounds read low 0.992 | S. cerevisiae deletion strains, locus YOR231W, strain MKK1, active compounds read low 1 | S. cerevisiae deletion strains, locus YOR265W, strain rbl2, active compounds read low 0.969 | S. cerevisiae deletion strains, locus YOR270C, strain vph1, active compounds read low 0.902 | S. cerevisiae deletion strains, locus YOR290C, strain snf2, active compounds read low 0.939 | S. cerevisiae deletion strains, locus YOR316C, strain cot1, active compounds read low 0.99 | S. cerevisiae deletion strains, locus YPL051W, strain arl3, active compounds read low 0.982 | S. cerevisiae deletion strains, locus YPL078C, strain atp4, active compounds read low 0.975 | S. cerevisiae deletion strains, locus YPL106C, strain sse1, active compounds read low 0.971 | S. cerevisiae deletion strains, locus YPL240C, strain hsp82, active compounds read low 0.984 | S. cerevisiae deletion strains, locus YPL241C, strain CIN2, active compounds read low 0.997 | S. cerevisiae deletion strains, locus YPL256C, strain CLN2, active compounds read low 1.01 | S. cerevisiae deletion strains, locus YPR119W, strain clb2, active compounds read low 0.99 | S. cerevisiae deletion strains, locus YPR141C, strain kar3, active compounds read low 0.984 | S. cerevisiae deletion strains, locus YPR163C, strain tif3, active compounds read low 0.991 | S. cerevisiae deletion strains, locus YPR167C, strain met16, active compounds read low 1 | S. cerevisiae deletion strains, strain wtn01, active compounds read low 1.03 | S. cerevisiae strains, strain wild type, active compounds read low 0.979
